Ten compounds from PubChem BioAssay (NCI) can be followed below.

Compounds without any hit were thinned out: in the full panel of roughly 83,000, 20% have a hit.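 Single-dose data. Exposure time 48 hours. Values below 10 considered active.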 A number with no mark means an inactive call. Calls of active or inactive are those of the source.

Test in all cases: NCI-60 one-dose screen, 48 h (100 = growth as untreated, 0 = no growth, -100 = all killed)
What all share (conditions): 10 µM

Test [1] relates to NCI-H226 lung.
Test [2] concerns HOP-62 NSCLC.
The subject of test [3] is NCI-H460 lung.
The test system of test [4] is HOP-92 NSCLC.
Test [5] has as its system NCI-H522 lung.
Test [6] relates to A549/ATCC NSCLC.
Test [7] deals with 786-0 renal.
Test [8] concerns COLO 205 colon.

For the compound `CCCc1cn(CC(=O)Nc2nc3ccccc3s2)nn1`, the growth is 106% in test [1]; 102% in test [2]; 103% in test [3]; 109% in test [4]; 93.8% in test [5]; 98.4% in test [6]. For the same compound, the growth was 108% in test [7] and 109% in test [8].

As to `COc1cc2c3c(n(C4CCNCC4)c(=O)c2cc1OC)-c1cc2c(cc1C3=O)OCO2`, the growth is -43.8% (active) in test [1]; -66.2% (active) in test [3]; -44.3% (active) in test [5]; -53.7% (active) in test [6]; -60% (active) in test [7]; -83% (active) in test [8].

On to `COc1cc(C(=O)n2nc(-c3cc(OC)c(OC)c(OC)c3)nc2N)cc(OC)c1OC`, for which the growth in test [1] is 98.7%; in test [2], 85.8%; in test [3], 103%; in test [4], 82%; in test [5], 82.1%; in test [6], 98.5%. Further, the growth in test [7] was 96.6%; in test [8], 99.4%.

On to `COc1cc(/C=C/c2cc(/C=C/c3ccc(O)c(OC)c3)n(C(=O)Nc3ccc(C)cc3)n2)ccc1O`, for which the growth in test [1] is -0.891% (active); in test [2] it was 11.6%; in test [3], 10.1%; in test [4], -15.4% (active); in test [5], -19.3% (active); in test [6], 4.71% (active). Moreover, the growth in test [7] was -1.18% (active).

With `C=CCNCCN1C(=O)c2ccc3c4c(ccc(c24)C1=O)C(=O)N(CCNCC=C)C3=O`, the growth in test [1] is -51.6% (active); in test [2], -28.7% (active); in test [3], -39.3% (active); in test [4], -34.5% (active); in test [5] it was -79.7% (active); in test [6] it was -71.4% (active). Further, the growth in test [7] was -2.95% (active); in test [8], -90.5% (active).

Regarding `NC1=CC(=O)C(=O)c2cccnc21`, the growth in test [1] is 82.4%; in test [2], 80.2%; in test [4] it was 149%; in test [5], 59.8%; in test [6], 43.9%; in test [7] it was 99.7%.

As to `N#CC1=CC2CN(Cc3ccccc3)C1C1C(=O)N(c3ccccc3)C(=O)C21` (stereo not given), the growth in test [1] is 97.7%; in test [3], 101%; in test [4] it was 108%; in test [5], 106%; in test [6], 95.5%; in test [7], 102%. In test [8], the growth is 98.2%.

For `COc1ccc(-c2nn(-c3cccc(Cl)c3)cc2-c2c(C#N)c(=O)n3[nH]c(-c4ccc(C)cc4)nc3c2C#N)cc1`, the growth in test [1] was 57.5%; in test [3], 39.3%; in test [4], 59.2%; in test [5] it was 20.5%; in test [6] it was 50.5%; in test [7] it was 3.78% (active). The growth in test [8] is 15.9%.

For `Cn1c2ccccc2c2c3[nH][nH]c(=O)c3c3c4ccccc4[nH]c3c21`, the growth is 65.8% in test [1]; -28.2% (active) in test [3]; 4.72% (active) in test [5]; 56.9% in test [6]; 23% in test [7]; 59% in test [8].

On to `COC1=CC(=O)OC(c2ccc(OC)cc2)C1` (stereo not given), for which the growth in test [1] is 110%; in test [2] it was 105%; in test [3], 109%; in test [4], 98.1%; in test [6], 108%; in test [7], 109%. Besides, the growth in test [8] is 108%.
